Compound activity deposited in PubChem BioAssay by National Center for Advancing Translational Sciences (NCATS).
3T3 cytotox: NIH 3T3 cell cytotoxicity | NIH 3T3 viability, CellTiter-Glo ATP luminescence, 48-72 h | Potency, µM (series often up to 96.7 µM), inactives show top-dose activity change, negative = cytotoxicity, hits mostly inhibitors | 4.3% of 94,000 active; note: nearly all actives have a fitted effect of over 55% in size
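Cytotoxicity is measured as loss of cellular ATP: NIH 3T3 cells (400/well) are exposed to compound for 48 or 72 hr at 37 °C, then CellTiter-Glo luminescence is imaged after 10 min at room temperature.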
GPT2 inh: GPT2 alanine aminotransferase inhibition | Q8TD30 | Recombinant GPT2, coupled pyruvate oxidase/HRP Amplex Red fluorescence | Potency, µM (series often up to 57.7 µM), for the others: at the highest dose activity change, negative = inhibition, most hits filed as inhibitors | 0.25% of 100,000 active | AID 1671188; note: nearly all actives have a fitted effect of over 60% in size
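GPT2 10ng/uL, a-KG 250uM, L-Ala 2mM, HEPES pH7.5 + 0.0001% Tween; 30 min RT. Then Amplex mix (PO/HRP/ThPP), 30 min RT dark, fluorescence. AOA 50uM used as positive control.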
FLuc inh: Photinus pyralis luciferase inhibition. P08659. purified P. pyralis luciferase, luminescence, biochemical. 2.5% of 76,000 active. Potency, µM (titrated, usually from 115 µM), usual class: inhibitors; note: nearly all actives have a fitted effect of over 65% in size
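Purified 10nM P. pyralis luciferase with 10uM D-luciferin and 10uM ATP in 50mM Tris acetate pH 7.5, 10mM Mg acetate, 0.01% Tween-20, 0.05% BSA. qHTS titration; luminescence read by CCD imager.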
HEK cytotox: kills HEK 293 cells; HEK 293 viability, ATP luminescence (CellTiter-Glo), 48-72 h; Potency, µM (series often up to 115 µM), without a hit: at the highest dose activity change, negative = cytotoxicity, usual class: inhibitors; 6.6% of 94,000 active; note: nearly all actives have a fitted effect of over 60% in size
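250 HEK 293 cells/well; compound by pintool; incubated 48 or 72 hr at 37 degree Celsius; CellTiter-Glo added, 10 min RT, luminescence imaged.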
hNpr1 antagonist: blocks ANP-stimulated signaling of human Npr1 receptor; P16066; HEK293 hNpr1 GloSensor cGMP, ANP-stimulated luminescence; Potency, µM (highest dose often 46.3 µM), for inactives: at the top dose activity change, negative = inhibition, hits mostly inhibitors; 1.6% of 76,000 active; AID 1347048; calls by dose curve; note: nearly all actives have a fitted effect of over 60% in size
Target sequence (P16066 whole entry, looked up): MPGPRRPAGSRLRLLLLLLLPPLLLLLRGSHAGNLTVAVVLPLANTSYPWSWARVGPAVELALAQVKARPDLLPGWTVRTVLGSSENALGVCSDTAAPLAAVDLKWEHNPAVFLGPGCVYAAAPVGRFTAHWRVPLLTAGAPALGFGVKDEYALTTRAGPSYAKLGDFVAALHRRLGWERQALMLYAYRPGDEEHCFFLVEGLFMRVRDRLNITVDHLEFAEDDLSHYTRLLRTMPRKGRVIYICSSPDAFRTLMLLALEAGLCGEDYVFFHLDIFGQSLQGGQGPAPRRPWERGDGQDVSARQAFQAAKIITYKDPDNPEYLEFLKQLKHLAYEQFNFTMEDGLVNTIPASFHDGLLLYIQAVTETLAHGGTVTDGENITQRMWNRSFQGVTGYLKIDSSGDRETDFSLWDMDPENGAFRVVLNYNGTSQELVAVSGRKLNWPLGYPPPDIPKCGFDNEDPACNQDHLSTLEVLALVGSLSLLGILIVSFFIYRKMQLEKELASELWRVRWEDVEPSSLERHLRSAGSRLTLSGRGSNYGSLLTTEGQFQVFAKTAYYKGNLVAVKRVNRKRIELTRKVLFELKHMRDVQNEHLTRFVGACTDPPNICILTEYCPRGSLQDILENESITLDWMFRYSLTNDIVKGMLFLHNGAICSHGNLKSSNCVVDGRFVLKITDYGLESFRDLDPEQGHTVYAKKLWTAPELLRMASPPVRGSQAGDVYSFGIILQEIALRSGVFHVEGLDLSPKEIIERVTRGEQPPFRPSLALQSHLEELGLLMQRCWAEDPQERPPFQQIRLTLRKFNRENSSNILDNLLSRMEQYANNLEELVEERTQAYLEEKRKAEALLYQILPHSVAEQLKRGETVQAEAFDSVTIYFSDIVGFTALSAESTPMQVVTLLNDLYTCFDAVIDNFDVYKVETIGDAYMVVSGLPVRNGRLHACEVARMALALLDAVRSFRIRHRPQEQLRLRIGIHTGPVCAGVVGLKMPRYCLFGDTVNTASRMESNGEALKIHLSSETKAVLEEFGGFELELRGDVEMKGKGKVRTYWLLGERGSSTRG
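Compound pre-incubated 30 min at room temperature on GloSensor-loaded HEK293 cells stably carrying hNpr1 and the pGS-40F cGMP biosensor. Stimulation uses hNppA at 0.1 nM final; luminescence is taken at baseline and 20 min post-agonist.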
The depositor's hits bear a star; i = inactive; ? = inconclusive; nt = not tested or not shown; ! = not active in a repeat; [ ] = dose if it differs, or a comment. An excerpt weighted towards active compounds, which were near 10% of everything screened. Unless noted, calls come from the whole dose curve; as a rule, active = well fitted curve in the direction sought with a large enough effect; inconclusive = small, poorly fitted or top-dose-only effect, or another doubt; inactive = no such curve, though single readings can be large; an effect the other way counts as inactive or inconclusive. % is set by controls: 0 for no effect and ±100 for the full control effect; potency is the fitted concentration of half-maximal effect.

SMILES | 3T3 cytotox | GPT2 inh | FLuc inh | HEK cytotox | hNpr1 antagonist
O=C1COCC2(CN1Cc1cccc(OC(F)(F)F)c1)CN(c1ccccc1F)C2 | 89.1µM* | -18.1%[88.5 µM] | i | 89.1µM* | 0.3%[70.6 µM]
CN(CC#N)C(=O)[C@@H]1CCCN1c1ccnc2ccnn12 | -9.2%[138 µM] | nt | nt | -0.1%[172 µM] | nt
CN(C)c1ccc(C(=O)N2CCC(n3cc(-c4nc(C5CC5)no4)nn3)C2)cc1 (stereo not drawn) | -21.7% | 1.6% | i | ? | 0.0%
CN1CCN(CCNC(=O)c2ccc(-c3ccc(N4CCCCCC4)nc3)cc2)CC1 | 14.1µM* | i | i | 25.1µM* | -16.9%
C[S+](=O)([O-])N1CC2(Cc3ccccc31)CN(C(=O)Nc1ccc(Cl)cc1)C2 | ? | i | nt | -26.7% | nt
CCN1c2cc(C(=O)Nc3cccc(C)c3)ccc2C(=O)N2CCCCCC21 (stereo not drawn) | ? | 1.9% | i | ? | -2.3%
NC(=O)[C@H](Cc1cccs1)NC(=O)[C@@H]1[C@@H](NC(=O)Nc2ccc(F)cc2F)CCN1C(=O)c1cnccn1 | -2.0% | ? | i | -22.1% | 2.8%
O=C(NC1CCN(c2nccc(Nc3ccccc3Cl)n2)CC1)c1ccccc1 | ? | 4.8% | nt | 39.8µM* | nt
COc1cccc(-c2cccc(C(=O)N3CCN([S+](=O)([O-])c4ccccc4)CC3)c2)c1 | ? | i | nt | 35.5µM* | nt
Cn1cc(CN2Cc3c(cc(N4CCOCC4)nc3-c3cccc(F)c3)C2=O)cn1 | ? | i | i | 89.1µM* | -23.5%[70.6 µM]
COc1ccccc1Cn1c(=O)c(C(=O)N2CCC(c3ccccc3)CC2)nc2cccnc21 | ? | 4.5% | nt | ? | nt
O=C(NCc1nnc2n1C(C(=O)NCc1ccc(F)cc1)CC2)C1CC1 (stereo not drawn) | 1.0% | i | nt | 1.7% | nt
C[S+](=O)([O-])CCn1ncc2cc(OCC3CCN(Cc4ccccc4)CC3)ccc21 | ? | 1.5%[88.5 µM] | i | ? | 6.0%[70.6 µM]
Cc1cc(C(=O)N2CCN(C(=O)N3CC4CC(C3)[C@H]3CCCC(=O)N3C4)CC2)n(C)n1 (stereo partly drawn) | i | i | i | 10.7% | 1.9%
O=C(NCc1ccccn1)c1ccc(-c2ccc(N3CCCCC3)nc2)cc1 | ? | -0.2% | ? | 22.4µM* | -26.3%
C=C1CC[C@@H]2[C@@](C)(CO[C@@H]3O[C@H](CO)[C@@H](O)[C@H](O)[C@H]3O)[C@H](O)CC[C@@]2(C)[C@@H]1CC/C(C)=C/CO[C@@H]1O[C@H](CO)[C@@H](O)[C@H](O)[C@H]1O | nt | -24.9%[17.1 µM] | nt | nt | nt
COCCN1CCC(C(=O)Nc2ccc(Oc3ccccc3F)cc2)CC1 | ? | i | i | 50.1µM* | -2.5%
O=C(Nc1cccc(C(F)(F)F)c1)O[C@@H]1CO[C@H]2[C@@H]1OC[C@@H]2Nc1nccc(-c2ccc(-c3ccccc3)cc2)n1 | -13.8% | i | i | -23.7% | 0.2%
O=C(NCc1ccccc1)N1CCOC(CN(CC2CC2)C(=O)c2cccc(F)c2)C1 (stereo not drawn) | -20.1% | i | i | ? | 0.3%
COCCOCC(=O)N1CC(Oc2ccc(-c3noc(-c4ccccc4)n3)cc2)C1 | ? | i | ? | ? | 10µM*
CC(C)C[C@@H]1N[C@H](C(=O)NCC2CC2)Cc2cn(Cc3cccnc3)c3cccc1c23 | ? | 0.6%[88.5 µM] | i | ? | -28.4%[70.6 µM]
CN1CCN(C(=O)c2ccc3nnc(-c4ccc([S+](C)(=O)[O-])cc4)n3c2)CC1 | -13.0% | -7.1% | nt | -11.9% | nt
Cc1cccc(C)c1N1CC(OCc2cccc(C(=O)O)c2)c2ccccc2[S+]1(=O)[O-] (stereo not drawn) | ? | nt | nt | -4.2% | nt
CN1c2cc(C(=O)Nc3ccc(Cl)c(F)c3)ccc2C(=O)N2CCCCC21 (stereo not drawn) | ? | 0.8% | ? | ? | -1.7%
COc1ccccc1C(=O)N1CCC2(CC1)OC(=O)N(Cc1csc(C)n1)C2(C)c1ccccc1 (stereo not drawn) | ? | 2.2% | i | -6.7% | -1.2%
SMILES | 3T3 cytotox | GPT2 inh | FLuc inh | HEK cytotox | hNpr1 antagonist
Cc1noc(C)c1-c1cc2c(cc(-c3ccccc3)n2C)c(-c2cnn(C)c2)n1 | 11.2µM* | 1.5%[88.5 µM] | i | 20µM* | -22.1%[70.6 µM]
COCCNC(=O)CCCN1C(=O)COc2ccc(C(=O)COc3ccc(C(C)(C)C)cc3)cc21 | ? | i | 14.1µM* | ? | -16.1%
Cn1ncc2c(C(=O)NCc3cccc(Cl)c3)cc(-c3ccc(F)cc3)nc21 | ? | i | nt | 35.5µM* | nt
Cc1nn(-c2ccccc2)c2c1C(C(C)C)N(C1CCCN([S+](C)(=O)[O-])C1)C2=O (stereo not drawn) | -8.4% | nt | nt | ? | nt
CN(Cc1ccccn1)Cc1ccccc1C(F)(F)F | 4.3%[138 µM] | i | i | i | 18.8%[70.6 µM]
Cc1ccc(CNC(=O)c2ccc3c(c2)CN(Cc2cncs2)CCO3)cc1 | -9.5% | -4.7% | i | ? | -11.4%
COC(=O)[C@@H]1Cc2c([nH]c3ccccc23)[C@@H]2C[C@@H](NCCNC(C)=O)C[C@@H](c3cccc(Cl)c3)N12 | 28.2µM* | -4.0% | i | 31.6µM* | 2.5%
CCN1c2cc(C(=O)Nc3ccc(C(N)=O)cc3)ccc2C(=O)N2CCCCCC21 (stereo not drawn) | ? | -7.2% | i | ? | -2.1%
O=C(O)c1cccc(-c2n[nH]c3c2CC(=O)N(c2ccccc2)C3)c1 | ? | i | 63.1µM* | ? | -3.2%[70.6 µM]
CCN1c2cc(C(=O)Nc3cccc(SC)c3)ccc2C(=O)N2CCCCC21 (stereo not drawn) | ? | i | i | 22.4µM* | 1.4%
Cc1noc(C)c1-c1cc2c(cc(-c3ccccc3)n2C)c(-c2ccnn2C)n1 | ? | -5.9%[88.5 µM] | i | 35.5µM* | -19.2%[70.6 µM]
CC(C)C[C@@H]1N[C@H](C(=O)NCc2ccc(F)cc2)Cc2c[nH]c3cccc1c23 | 39.8µM* | -13.7%[88.5 µM] | i | 28.2µM* | -15.7%[70.6 µM]
CN(C)c1ccc(CN2CC[C@H](c3nc4ccc(C#N)cc4[nH]3)C2)cc1 | ? | i | i | ? | -17.5%[70.6 µM]
OCC1CN(Cc2cc(F)cc(Br)c2)CC12CCNCC2 (stereo not drawn) | ? | i | i | 31.6µM* | 1.9%
CN1CCN(c2ccc3ncc(Nc4cccc(C(F)(F)F)c4)n3n2)CC1 | ? | ? | i | 100µM* | -26.3%[70.6 µM]
CC(C)Cn1c(CNC(=O)OC(C)(C)C)nc2cccnc21 | 44.7µM*! | 1.6% | i | ? | 4.8%[70.6 µM]
COCCNC(=O)[C@@H]1Cc2cn(Cc3ccccn3)c3cccc(c23)[C@H](CC(C)C)N1 | ? | ? | i | 28.2µM* | -0.5%[70.6 µM]
N#Cc1cccc(CN2CCOC[C@H]2c2ncc(-c3ccc(Cl)cc3)[nH]2)c1 | 100µM* | 0.2%[88.5 µM] | i | ? | ?
